The campaign covered roughly 320,000 compounds. About 22,000 (6.9%) were called active. Inconclusive results (about 27%) are left out. The list comes from a sample in which actives are over-represented; it also holds similar structures and randomly drawn compounds. Entries that show only a call come without a potency. Values without a mark were called inactive. Calls come from the whole dose curve; as a rule, active = well fitted inhibition curve with a large enough effect; inconclusive = small, poorly fitted or top-dose-only effect, or another doubt; inactive = no such curve, though single readings can be large or run the other way.
Assay: Primary qHTS for delayed death inhibitors of the malarial parasite plastid, 96 hour incubation
Conditions: P. falciparum luciferase reporter growth; series mostly up to 28.7 µM
Procedure, shortened: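 Infected RBCs, 2% Hct / 0.05% parasitemia final; luciferase-reporter P. falciparum; cpd 96 h, 37 C, 5% CO2; luciferase detection reagent; luminescence.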
Potency is the fitted concentration of half-maximal effect.

Row | SMILES | Potency | activity change, negative = inhibition
1 | CC(C)C(=O)NCC(c1cccs1)S(=O)(=O)c1ccc(F)cc1 (stereo unspecified) | inactive | 
2 | CCOC(=O)N1CCN(Cc2nc3c(c(=O)n(C)c(=O)n3C)n2Cc2ccccc2)CC1 | 13.1 µM (active) | 
3 | O=C(CN1C(=O)CSC1=O)N1CCCC(Nc2ccc(F)cc2)C1 (stereo unspecified) | 1.65 µM (active) | 
4 | O=C(OC1CCOC1=O)c1cccc(S(=O)(=O)Nc2ccc(F)cc2)c1 (stereo unspecified) | inactive | 
5 | COc1ccccc1N1CCN(C(=O)c2ccc(NC3=NC4CS(=O)(=O)CC4S3)cc2)CC1 (stereo unspecified) | 10.4 µM (active) | 
6 | Cc1nc(NC(=O)c2cccc(Cl)c2)sc1-c1csc(Nc2cccc(Cl)c2)n1 | 9.28 µM (active) | 
7 | CCCn1nnnc1NCc1ccc(CC)cc1 | inactive | 
8 | O=C(O)CN1CCN(C(c2ccccc2)c2ccccc2)CC1 | inactive | 
9 | Cc1noc(C)c1CSCC(=O)Nc1ccc(Br)cc1Cl | inactive | 
10 | CC1(C)CC(=O)C=C(N2CCCC2)C1 | inactive | 
11 | CCN1C(=NCCc2cccnc2)N[C@@H](c2ccccc2)C(C(=O)OC)=C1C | inactive | 
12 | Cc1cc(N2CCCC2)n2nc(C)c(-c3ccccc3)c2n1 | inactive | 
13 | C#CC(C)(C)NC(=O)CSc1nc2c(c(=O)n(C)c(=O)n2C)n1CCCC | inactive | 
14 | CC(CCc1ccccc1)NC(=O)c1cnc(Cl)c(Cl)c1 (stereo unspecified) | inactive | 
15 | Cc1c(NC(=O)Nc2ccccc2)cccc1[N+](=O)[O-] | inactive | 
16 | Cc1n[nH]c(=O)c2c(NC(=O)COC(=O)c3ncc(Cl)c(Cl)c3Cl)oc(C)c12 | inactive | 
17 | C[n+]1ccc(C(=O)NCc2ccccc2)cc1 | inactive | 
18 | CC(C)CN(C(=O)Cn1c(=O)cnc2ccccc21)C1CCS(=O)(=O)C1 (stereo unspecified) | inactive | 
19 | CCOc1ccc(S(=O)(=O)Nc2ccc(C(=O)NCCCN3CCCC3=O)cc2)cc1 | inactive | 
20 | O=c1cc(CSc2ccccn2)nc(N2CCN(c3ccccc3)CC2)[nH]1 |  | -8.4% [at 5.75 µM]
21 | CCOc1ccc(NS(=O)(=O)c2ccc(C(=O)NCC(c3ccccc3OC)N3CCCC3)cc2)cc1 (stereo unspecified) | 14.7 µM (active) | 
22 | CCN(CC)c1ccc(S(=O)(=O)N2CCCCC2)cc1NC(=O)C1=COCCO1 | 10.4 µM (active) | 

Row | SMILES | Potency | activity change, negative = inhibition
23 | C=CCn1c(SCn2nnc3ccccc3c2=O)nnc1-c1ccc(Cl)cc1 | 11.7 µM (active) | 
24 | CC(C)c1nc2cc(C(=O)NC(C)c3cnn(C)c3)ccc2o1 (stereo unspecified) | inactive | 
25 | Cc1cc(C)cc(N(CC(=O)NC2CCCC2)C(=O)CCC(=O)Nc2cc(C)on2)c1 | inactive | 
26 | CCOC(=O)N1CCN(CC(=O)Nc2ccc(F)cc2)CC1 | inactive | 
27 | COC(=O)c1ccccc1OCC(=O)N1CCN(c2ccc(Cl)cc2)CC1 | inactive | 
28 | Cc1ccccc1CC1(CO)CCCN(Cc2ccc3c(c2)OCCO3)C1 (stereo unspecified) | 14.7 µM (active) | 
29 | COc1ccc(S(=O)(=O)N2CCOCC2)cc1NC(=O)Cc1c(F)cccc1Cl | inactive | 
30 | COc1ccc(-c2cc(C(=O)NCCCN3CCCC3=O)c3ccccc3n2)cc1OC | inactive | 
31 | O=C(COc1ccc(F)cc1)N(CC1=CCS(=O)(=O)C1)c1ccccc1 | inactive | 
32 | Cc1c(CC(=O)NCCCCCC(=O)O)c(=O)oc2cc3occ(-c4ccccc4)c3cc12 | inactive | 
33 | COc1ccc(Cl)cc1NC(=O)CN(C)C(=O)c1ccc2n[nH]nc2c1 | inactive | 
34 | COc1cccc(NC(=O)Cn2c3ccccc3c3nc4n(c(=O)c32)CCS4)c1 | inactive | 
35 | CC(=O)Nc1ccc(NC(=O)C(C)OC(=O)C2CC(=O)N(CCc3ccccc3)C2)cc1 (stereo unspecified) | inactive | 
36 | Cc1ccc2nc(Nc3ccccc3)cc(C)c2c1 | inactive | 
37 | CCOc1ccc2[nH]c(=O)c(CN(CCCO)S(=O)(=O)c3ccc(F)cc3)cc2c1 | inactive | 
38 | COC(=O)COc1ccc(S(=O)(=O)N2CCOCC2)cc1 | inactive | 
39 | CCN(CC)S(=O)(=O)c1ccc(N2CCOCC2)c(C(=O)O)c1 | inactive | 
40 | CCOc1ccc(S(=O)(=O)Nc2ccc(S(=O)(=O)Nc3cc(OC)ccc3OC)cc2)cc1 | inactive | 
41 | Cc1cc(C)c(C#N)c(Nc2cccc(Br)c2)n1 | inactive | 
42 | CC1CN(c2nc(-c3ccccc3)nnc2-c2ccccc2)CC(C)O1 (stereo unspecified) | 0.828 µM (active) | 
43 | CCCN1CCn2c3c(c4cc(Br)ccc42)CCCC31 (stereo unspecified) | 1.85 µM (active) | 
44 | Cc1cc([N+](=O)[O-])ccc1NC(=O)C1CCCO1 (stereo unspecified) | inactive | 

Row | SMILES | Potency | activity change, negative = inhibition
45 | Cn1ccc(=NC=C(C#N)C#N)c2ccccc21 | inactive | 
46 | O=c1cc(Cl)c2ccccc2n1-c1ccccc1 | inactive | 
47 | CC(C)(c1ccccc1)c1ccc(OCCN2CCCC2)cc1 | inactive | 
48 | Cc1ccc(F)cc1S(=O)(=O)Nc1cccc(C(=O)N2CCCC(C(N)=O)C2)c1 (stereo unspecified) | inactive | 
49 | O=C(NCC1CCCO1)/C(=C/c1ccc(Cl)cc1)NC(=O)c1ccccc1 (stereo unspecified) | inactive | 
50 | O=C(Nc1ccn(Cc2ccccc2)n1)c1cccc(F)c1 | inactive | 
51 | CCN(CC)CCNC(=O)C1c2ccccc2C(=O)N(C)C1c1cn(C)c2ccccc12 (stereo unspecified) | 2.94 µM (active) | 
52 | COCCOC(=O)C1=C(C)NC(=O)NC1c1ccc(Cl)cc1 (stereo unspecified) | inactive | 
53 | CCN(CC)CCNC(=O)c1cc(S(C)(=O)=O)ccc1OC | inactive | 
54 | Nc1cc(N)nc(SCc2ccc(Cl)cc2)n1 | inactive | 
55 | CC(=O)N(Cc1cc(=O)[nH]c2ccccc12)c1ccc(C)cc1C | inactive | 
56 | O=C(NC(=O)c1ccccc1)NC(=O)c1ccccc1 | inactive | 
57 | CCCn1nc(C(=O)N2CCCc3ccccc32)c2ccccc2c1=O | inactive | 
58 | CCOc1ccccc1NC(=O)Cn1ncc2ccc([N+](=O)[O-])cc21 | inactive | 
59 | O=C(Nc1ccncc1)c1ccc(Cl)c([N+](=O)[O-])c1 | inactive | 
60 | Cc1ccc2c(c1)N(CC(=O)N1CCC(C)CC1)C(=O)c1cccnc1O2 | inactive | 
61 | Cc1ccc(S(=O)(=O)N2CCN(C)CC2)cc1C(=O)NC1CCCCC1 | inactive | 
62 | CN(CC(=O)O)S(=O)(=O)c1ccc2oc3ccccc3c2c1 | inactive | 
63 | Cc1cc(-n2nc(C)cc2C)n2ncc(-c3ccccc3)c2n1 | inactive | 
64 | COc1ccc(-n2ncc3c2CC(C)(C)CC3NC(=O)CCc2c(C)noc2C)cc1 (stereo unspecified) | inactive | 
65 | CCN(C(=O)COc1ccc(C(=O)c2ccccc2)cc1)c1ccccc1 | 11.7 µM (active) | 
66 | CC(=O)NC1CCN(CC(=O)Nc2nccs2)CC1 | inactive | 

— PubChem BioAssay AID504834 (National Center for Advancing Translational Sciences (NCATS), 2011)
